Compound activity: PubChem, National Center for Advancing Translational Sciences (NCATS)
Sampled rows, rich in hits. Any-hit rate of the full collection: about 10%.
PNC assembly inh: perinucleolar compartment assembly inhibition | PC3M PTB-GFP, PNC prevalence imaging, 16 h; active compounds read low | activity change (PNC), negative = inhibition, % at 10 µM | hit rate 3.1% among 140,000;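 active = readout at or below -70, meaning at least 70% loss of cells showing the perinucleolar compartment, a nuclear body marking cancer cells; inconclusive = readout between -30 and a set limit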
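PC3M cells stably expressing PTB-GFP, 750–1000 cells/well, treated 16 h at 37 °C with compound (23 nl of library stock), in duplicate. After paraformaldehyde fixation and Hoechst stain, imaged at 20x; PNC prevalence scored by image analysis.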
ALOX12 inhib: blocks human 12-lipoxygenase activity; P18054; Potency, µM (series often up to 57.1 µM), most hits filed as inhibitors; AID 1452; hit rate 0.12% among 150,000; purified 12-hLO, xylenol orange hydroperoxide absorbance; also: nearly all actives have a fitted effect of over 55% in size
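Lipoxygenase turnover measured by absorbance at 573 and 405 nm after Fe-XO development. Human 12hLO 150 nM, arachidonate 40 uM, pH 7.0 Hepes buffer with detergent; 15 min compound preincubation, 30 min reaction.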
HPGD block: HPGD (human) dehydrogenase inhibition; P15428; purified HPGD, NADH fluorescence kinetic, PGE2 substrate; Potency, µM, most hits filed as inhibitors; hit rate 4.3% among 150,000; AID 894; active = well fitted inhibition curve with a large enough effect, not every such curve was filed as active; inconclusive = small, poorly fitted or top-dose-only effect, or another doubt; inactive = no such curve, though single readings can be large or run the other way
Target sequence (P15428 whole entry, looked up): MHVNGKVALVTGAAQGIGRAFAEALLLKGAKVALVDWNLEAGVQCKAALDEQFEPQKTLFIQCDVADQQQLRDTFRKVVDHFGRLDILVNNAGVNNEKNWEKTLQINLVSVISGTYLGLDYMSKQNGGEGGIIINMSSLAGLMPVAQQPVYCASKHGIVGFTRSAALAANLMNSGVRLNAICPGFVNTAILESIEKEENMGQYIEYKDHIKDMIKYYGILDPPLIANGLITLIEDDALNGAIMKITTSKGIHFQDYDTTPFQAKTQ
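20 nM HPGD preincubated 15 min at room temperature with compound in 50 mM Tris-HCl pH 8, 0.01% Tween 20. Started with 1 mM NAD+ and 30 uM prostaglandin E2; NADH fluorescence (360/450 nm) read 5 times over 30-s intervals, last minus first.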
GLA inh pH 4.5: alpha-galactosidase A (human) inhibition, pH 4.5; P06280; purified enzyme, 4-MU-alpha-Gal fluorescence, pH 4.5; activity change, negative = inhibition, % at 105 µM; 230,000 tested, under 10 active; AID 1467
Target sequence (P06280 whole entry, looked up): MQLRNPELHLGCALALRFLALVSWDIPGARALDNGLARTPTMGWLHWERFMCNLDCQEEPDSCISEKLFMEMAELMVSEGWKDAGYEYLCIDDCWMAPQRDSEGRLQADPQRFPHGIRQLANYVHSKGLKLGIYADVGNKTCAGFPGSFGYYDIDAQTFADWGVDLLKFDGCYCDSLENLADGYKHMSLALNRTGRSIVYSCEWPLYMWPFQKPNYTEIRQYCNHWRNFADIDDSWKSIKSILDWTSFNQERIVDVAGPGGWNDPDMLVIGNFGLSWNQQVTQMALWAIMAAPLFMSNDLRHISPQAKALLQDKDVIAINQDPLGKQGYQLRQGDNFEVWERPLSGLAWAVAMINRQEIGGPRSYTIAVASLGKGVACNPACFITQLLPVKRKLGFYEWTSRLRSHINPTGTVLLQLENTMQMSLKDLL
GLA spleen mod: inhibitors or activators of human alpha-galactosidase in spleen homogenate. P06280. human spleen homogenate, 4MU-alpha-Gal fluorescence, 40 min. AID 2107. Potency, µM (titrated, usually from 80 µM), actives largely listed as inhibitors. hit rate 0.008% among 240,000
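Inhibition or activation of alpha-galactosidase in human spleen homogenate is scored by 4-MU fluorescence after 40 min at 37C, pH 5.0, with 1 mM substrate. AC50s come from concentration-response fitted to the Hill equation.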
ALDH1A1 block: inhibitors of human aldehyde dehydrogenase 1A1 | Potency, µM (series often up to 75.3 µM), usual class: inhibitors | P00352 | hit rate 7.3% among 220,000 | AID 1030 | Purified ALDH1A1, NADH fluorescence, propionaldehyde substrate; active = well fitted inhibition curve with a large enough effect, not every such curve was filed as active; inconclusive = small, poorly fitted or top-dose-only effect, or another doubt; inactive = no such curve, though single readings can be large or run the other way
Numbers stand for hits; i = inactive; ? = inconclusive; nt = not tested or not shown; [ ] = remark or other dose. Unless noted, calls follow the shape of the dose curve; as a rule, active = well fitted curve in the direction sought with a large enough effect; inconclusive = small, poorly fitted or top-dose-only effect, or another doubt; inactive = no such curve, though single readings can be large; an effect the other way counts as inactive or inconclusive.

SMILES	PNC assembly inh	ALOX12 inhib	HPGD block	GLA inh pH 4.5	GLA spleen mod	ALDH1A1 block
Cc1ccccc1CSCCNC(=S)Nc1ccccc1	nt	nt	nt	i	i	i
CSc1cccc(-n2c(C)cc(C(N)=O)c2C)c1	i	i	4.5µM	i	i	i
Cc1c(C(C)(C)C)c(C=S)n2ccccc12	i	i	i	i	i	22µM
CCOc1cccc(C(=O)NCc2ccccc2)c1	nt	nt	nt	i	i	i
CCNC(=S)SCCOc1ccccc1C	?	i	i	i	i	i
COc1ccc(NC(=O)CC(=O)Nc2ccc(OC)cc2OC)c(OC)c1	-127	i	i	i	i	i
Cc1c(Cl)cccc1NC(=S)NCC(C)C	i	i	i	i	i	i
CCOC(=O)N1CCC(N2C(=O)c3ccccc3C2Nc2ccc(S(=O)(=O)N(CC)CC)cc2)CC1 (stereo not drawn)	nt	nt	nt	i	i	0.199µM
O=C(CN1CCN(S(=O)(=O)c2ccc(Br)cc2)CC1)Nc1ccc(F)cc1	?	i	i	i	i	32µM
FC(F)(F)c1ccccc1-c1ccc2ncnc(NCCN3CCOCC3)c2c1	nt	nt	nt	nt	i	i
CCC1(CC)NC(=O)N(CC(=O)OCC(=O)Nc2ccc(F)c(F)c2F)C1=O	nt	nt	nt	i	i	i
Cn1c(-c2csc(-c3ccccc3)n2)n[nH]c1=S	nt	nt	nt	i	i	i
Cc1nc(CSc2nc3[nH]ncc3c(=O)n2-c2ccccc2)cs1	i	i	i	i	i	13µM
O=C(N/N=C/c1cc(Cl)ccc1O)C(=O)Nc1ccccc1OC(F)(F)C(F)F	-90.2	i	i	i	i	i
Nc1nc(-c2cccs2)c(CC(=O)O)s1	nt	nt	nt	i	i	?
C/C(=N/OC(=O)c1c(-c2ccccc2Cl)noc1C)c1cnccn1	nt	nt	nt	i	i	?
COc1ccc(-c2cc(C(=O)N/N=C/c3ccc(OC)c(OC)c3)[nH]n2)cc1	nt	i	?	nt	nt	?
Cc1nnc(SCC2=C(C(=O)O)N3C(=O)C(NC(=O)Cn4cnnn4)[C@@H]3SC2)s1 (stereo partly drawn)	nt	i	i	i	i	i
O=C(N/N=C/c1ccncc1)c1cc([N+](=O)[O-])cc([N+](=O)[O-])c1O	?	i	28µM	i	i	?
CCOc1ccc(C(=O)OCc2nnc(-c3cccs3)o2)cc1OC	?	i	25µM	i	i	i
CCS(=O)(=O)NCCc1cc2c(OC)ccc(OC)c2[nH]c1=O	-100	i	i	i	i	?
C=CCn1c(SCC(=O)N2N=C(c3ccco3)CC2c2ccco2)nnc1-c1ccncc1 (stereo not drawn)	i	i	i	i	i	i
O=C(c1ccccc1[N+](=O)[O-])N1CCc2ccccc2C1	i	i	12.6µM	i	i	i
CCOc1ncccc1C(=O)OCC(=O)c1cc(OC)c(OC)c(OC)c1	nt	nt	nt	i	i	nt
CCCCCCC1=Cc2cc(OC)c(OC)cc2C(CC(=O)/C=C/OC)O1 (stereo not drawn)	nt	nt	nt	nt	i[17.5 µM]	i[13.5 µM]
SMILES	PNC assembly inh	ALOX12 inhib	HPGD block	GLA inh pH 4.5	GLA spleen mod	ALDH1A1 block
CCCc1cc(=O)[nH]c(SCc2ccc(F)cc2)n1	nt	nt	nt	i	i	nt
FC(F)(F)c1ccccc1-c1nc(NCc2cccs2)c2ccccc2n1	nt	nt	nt	nt	i	?
Cc1sc2nc(CN3CCOCC3)[nH]c(=O)c2c1-c1ccccc1	-110	i	i	i	i	i
CCOC(=O)/C=C/C(=O)Nc1ccc(S(=O)(=O)N2CCCCCC2)cc1	nt	nt	nt	i	i	3.55µM
O=S(=O)(/N=C/c1c(O)ccc2ccccc12)c1cccs1	i	i	?	i	i	11µM
O=C(C/C(=N/O)c1ccccc1O)C(F)F	i	i	15.8µM	i	i	i
Cc1cc(C=C2C(=O)c3ccccc3C2=O)c(C)n1-c1cccc(C(=O)O)c1	nt	nt	nt	i	i	10µM
COc1ccc2c(Cl)c(-c3nnc4n3CCCCC4)sc2c1	i	i	1µM	i	i	?
CON(C)c1nc(NCC(C)C)nc(OCC#N)n1	?	i	i	i	i	i
CCCn1c(SCC(=O)N2c3ccc(F)cc3CCC2C)nnc1-c1ccccn1 (stereo not drawn)	-119	i	i	i	i	?
CC(=O)c1c(C)[nH]c(C(=O)OCC(=O)Nc2cc(S(=O)(=O)N3CCCC3)ccc2Cl)c1C	-108	i	i	i	i	i
CCOC(=O)c1ccc2c(c1)nc(SCC(=O)c1cc3ccccc3o1)n2CC	i	i	i	i	i	?
O=C(CN1CCN(Cc2ccccc2)CC1)c1c[nH]c2ccccc12	i	i	i	i	i	25µM
COc1ccc(-c2ccc(S(=O)(=O)NCC3CCCO3)cc2)cc1 (stereo not drawn)	i	i	?	i	i	?
COC(=O)c1ccc(/C=C/C(=O)c2cccc(OC)c2)cc1	?	i	i	i	i	i
O=C(NCc1ccco1)C(c1cccs1)N(Cc1ccccc1)C(=O)Cn1nnc2ccccc21 (stereo not drawn)	?	i	i	i	i	i
O=C(NCC(c1ccco1)N1CCCCC1)c1ccc2c(c1)S(=O)(=O)c1ccccc1C2=O (stereo not drawn)	nt	nt	nt	i	i	13µM
O=C(O)CCC(=O)NNC(=O)c1ccc(Br)cc1	i	i	i	i	i	i
COC(=O)[C@@]1(Cc2ccc(OC)cc2)[C@H]2c3cc(C(=O)N(C)C)n(Cc4ccc(C(F)(F)F)nc4)c3C[C@H]2CN1C(=O)c1ccccc1	nt	i	i	i	i	i
O=C(N/N=C/c1ccc([N+](=O)[O-])s1)c1ccccc1	nt	nt	nt	i	i	i
Cc1cc(C)c(C(=O)COc2cccnc2[N+](=O)[O-])cc1C	i	i	i	i	i	1.58µM
CCn1nnnc1-c1ccc(OC)c(S(=O)(=O)NCc2ccccc2)c1	i	i	20µM	i	i	1.89µM
Cc1ccccc1CSCCNS(C)(=O)=O	i	i	i	i	i	i
CC1=NN(c2ccccc2)C(=O)/C1=C\c1cc(C)n(-c2ccccc2)c1C	?	i	i	i	i	?
CCC(=O)N1CCN(c2ccc(NC(=O)c3ccc(N4CCCC4)c([N+](=O)[O-])c3)cc2)CC1	i	i	i	i	i	i
SMILES	PNC assembly inh	ALOX12 inhib	HPGD block	GLA inh pH 4.5	GLA spleen mod	ALDH1A1 block
COC(=O)c1cc(Cl)c(NC(=O)/C=C/c2ccc(OC)cc2)cc1OC	-113	i	?	i	i	?
CCn1c(Oc2ccc(F)cc2)nc2c1c(=O)n(C)c(=O)n2C	nt	nt	nt	i	i	i
CCCCN(CCCC)C(=O)/C=C/c1cccc([N+](=O)[O-])c1	i	i	i	i	i	4.47µM
CC1CC(C)CN(C(=O)CSc2nc(N)cc(=O)[nH]2)C1 (stereo not drawn)	nt	nt	nt	i	i	i
O/N=C1/CCCSc2ccccc21	i	i	11µM	i	i	i
COc1ccc(C2c3sc(=O)[nH]c3SC3C(=O)N(c4ccccc4)C(=O)C32)cc1 (stereo not drawn)	?	i	i	i	i	22.4µM
CCN1CCN(C(=S)c2ccc(Cl)cc2)CC1	i	i	10µM	i	i	?
O=C(O)CSc1c(-c2ccccc2)[nH]c2ccccc12	-85	i	i	i	i	?
CCOC(=O)C1=C(c2cccc(F)c2)NC(=S)NC1C (stereo not drawn)	i	i	i	i	i	1.6µM
COc1ccc(CCNC(=O)CSc2nc3[nH]ncc3c(=O)n2-c2ccc(C)c(Cl)c2)cc1OC	nt	nt	nt	i	i	7.94µM
COc1cccc(NC(=O)/C=C/c2ccco2)c1	nt	nt	nt	i	i	25µM
